Measurements from PubChem BioAssay (NCATS).
Records with an inconclusive call do not appear. Active and inactive are the calls of the source. Calls follow the shape of the dose curve; as a rule, active = well fitted inhibition curve with a large enough effect; inconclusive = small, poorly fitted or top-dose-only effect; inactive = no such curve, though single readings can be large or run the other way.

Target: Aldehyde dehydrogenase 1A1 (Homo sapiens) (UniProt P00352)
Assay: qHTS for Inhibitors of the Aldehyde Dehydrogenase Family (ALDH1A1) Confirmatory screens (AID 2061316); also: nearly all actives have a fitted effect of over 65% in size
Conditions: ALDH inhibition qHTS; series mostly up to 47.3 µM
Potency is read from the fitted curve at half-maximal effect.

Compound	Potency
CO/N=C(/C(=O)N[C@@H]1C(=O)N2C(C(=O)O)=C(CSC(=O)c3ccco3)CS[C@H]12)c1csc(N)n1	5.65 µM (active)
Cc1ccc(C(=O)Nc2noc3ccccc23)cc1	inactive
CNC(=S)NS(=O)(=O)c1cc(CCNC(=O)c2cc(Cl)ccc2OC)ccc1OC	11.3 µM (active)
COc1cc(OC)c(NC(=O)c2ccc(Cc3cc4c(cc3C)C(C)(C)CCC4(C)C)o2)c(OC)c1	5.04 µM (active)
CN(CCCNC(=O)c1ccc2nc3c(c(Cl)c2c1)CCCC3)Cc1ccccc1	8.96 µM (active)
C=C1C(=O)O[C@@H]2C3C(=C(C)[C@@H](O)[C@@H](OC(=O)/C(=C/C)COC(C)=O)[C@@H]12)C(=O)[C@H]1O[C@@]31C (stereo partly specified)	inactive
